Test results taken from a collection of fitness landscapes (doi:10.1016/j.celrep.2020.107928).
Over roughly 81,000 sequences, “one-hybrid fitness for binding parS DNA” has its median near -0.17; the highest 2% begin near 0.51. Shown is part of a subset that was picked to be rich in the highest values.

B1: Caulobacter ParB omega fusion; a variant is named by its letters at X, in order, B8GW30 (parent)
chain: MESVVVGEPGMSEGRRGLGRGLSALLGEVDAAPAQAPGEQLGGSREAPIEILQRNPDQPRRTFREEDLEDLSNSIREKGVLQPILVRPSPDTAGEYQIVAGERAWRAAQRAGLKTVPIMVRELDDLAVLEIGIIENVQRADLNVLEEALSYKVLMEKFERTQENIAQTIGKSXSHVANXMRLLXLPDEVQSYLVSGELTAXHARAIAAAADPVALAKQIIEGGLSVRETEALARKAPNLSAGKSKGGRPPRVKDTDTQALESDLSSVLGLDVSIDHRGSTGTLTITYATLEQLDDLCNRLTRGI

Variants of: B1
Test: one-hybrid fitness for binding parS DNA (scaled: cognate 1, non-cognate 0); higher = stronger binding
Details: with parS DNA site
How it was run: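 Fitness here means the log change in variant-to-wild-type read ratio between plasmids sequenced before and after selection. That scale was set so cognate equals 1 and non-cognate equals 0. The selection was a bacterial one-hybrid screen of Caulobacter ParB libraries, four specificity codons randomised, in E. coli USO carrying a HIS3 reporter with the site 19 bp from the promoter, grown 48 hours at 37°C on M9-minus-histidine with 0.1 mM IPTG and 5 mM 3-AT.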

Row | Variant | one-hybrid fitness for binding parS DNA
1 | RYTG | 0.992
2 | RYTR | ≤ 0.2
3 | RYTH | ≤ 0.2
4 | RYTY | 0.429
5 | RYTS | 0.904
6 | RYTN | 0.429
7 | RYTC | 0.903
8 | RYTT | 0.884
9 | RFHK | ≤ 0.2
10 | NTHH | ≤ 0.2
11 | YAER | ≤ 0.2
12 | SRAR | ≤ 0.2
13 | DHRG | ≤ 0.2
14 | WTKG | ≤ 0.2
15 | TPGV | ≤ 0.2
16 | PQLQ | ≤ 0.2
17 | RWFG | 0.615
18 | RWAF | ≤ 0.2
19 | RWAG | 0.72
20 | RWFK | ≤ 0.2
21 | KWFG | ≤ 0.2
22 | RWAM | ≤ 0.2
23 | TYPT | ≤ 0.2
24 | MSSI | ≤ 0.2
25 | DTPG | ≤ 0.2
26 | HKES | ≤ 0.2

Row | Variant | one-hybrid fitness for binding parS DNA
27 | ANPQ | ≤ 0.2
28 | WNSC | ≤ 0.2
29 | RNNP | ≤ 0.2
30 | RNND | ≤ 0.2
31 | RNDN | 0.226
32 | RNDS | 0.823
33 | RNDP | ≤ 0.2
34 | RNNS | 0.969
35 | HDLV | ≤ 0.2
36 | IGRI | ≤ 0.2
37 | WCIS | ≤ 0.2
38 | PFSI | ≤ 0.2
39 | AYDD | ≤ 0.2
40 | RKQG | 0.913
41 | RKLK | ≤ 0.2
42 | RKYN | 0.297
43 | RKQR | ≤ 0.2
44 | RKGG | 0.937
45 | RKLG | 0.964
46 | RKGH | ≤ 0.2
47 | RKLY | 0.402
48 | RKYG | 0.952
49 | RKQM | ≤ 0.2
50 | RKYD | ≤ 0.2
51 | RKGP | ≤ 0.2
52 | ASNF | ≤ 0.2

Row | Variant | one-hybrid fitness for binding parS DNA
53 | STMD | ≤ 0.2
54 | THAI | ≤ 0.2
55 | HFAT | ≤ 0.2
56 | VNIM | ≤ 0.2
57 | GRPC | ≤ 0.2
58 | ANQN | ≤ 0.2
59 | HYCT | ≤ 0.2
60 | RKCQ | ≤ 0.2
61 | RKCG | 0.971
62 | RKRP | ≤ 0.2
63 | RKCM | 0.286
64 | RKHR | ≤ 0.2
65 | RKHF | ≤ 0.2
66 | RKRD | ≤ 0.2
67 | RKRG | 0.851
68 | RKHG | 0.925
69 | QYTT | ≤ 0.2
70 | HLKG | ≤ 0.2
71 | TWTY | ≤ 0.2
72 | QNAG | ≤ 0.2
73 | GTTH | ≤ 0.2
74 | SETA | ≤ 0.2
75 | TDDG | ≤ 0.2
76 | QFHD | ≤ 0.2
77 | RMDT | 0.794
78 | RMNF | 0.237

Row | Variant | one-hybrid fitness for binding parS DNA
79 | RMGT | 0.937
80 | RMDL | ≤ 0.2
81 | RMRM | 0.379
82 | RMGF | 0.269
83 | RMRT | 0.812
84 | RMGK | ≤ 0.2
85 | RMDF | 0.223
86 | RMRQ | ≤ 0.2
87 | RMNT | 0.904
88 | RMND | ≤ 0.2
89 | GTPS | ≤ 0.2
90 | EHHI | ≤ 0.2
91 | KHQH | ≤ 0.2
92 | PMNI | ≤ 0.2
93 | RECV | ≤ 0.2
94 | NATT | ≤ 0.2
95 | LRNV | ≤ 0.2
96 | MRHY | ≤ 0.2
97 | KGRF | ≤ 0.2
98 | YADG | ≤ 0.2
99 | YTRC | ≤ 0.2
100 | QWHV | ≤ 0.2
101 | RMQP | ≤ 0.2
102 | RMST | 0.945
103 | RMYT | 0.923
104 | RMYD | ≤ 0.2

Row | Variant | one-hybrid fitness for binding parS DNA
105 | RMSM | 0.37
106 | RMQT | 0.921
107 | RMQD | 0.318
108 | RMYP | ≤ 0.2
109 | RMSF | 0.258
110 | VHYL | ≤ 0.2
111 | ADVS | ≤ 0.2
112 | GAPV | ≤ 0.2
113 | SQVL | ≤ 0.2
114 | AMKY | ≤ 0.2
115 | GIMG | ≤ 0.2
116 | SACQ | ≤ 0.2
117 | RWLW | ≤ 0.2
118 | RMAN | 0.46
119 | RMFP | ≤ 0.2
120 | RMFS | 1.07
121 | RMAH | 0.282
122 | RMFD | ≤ 0.2
123 | RMAS | 0.991
124 | PWEY | ≤ 0.2
125 | LATA | ≤ 0.2
126 | RLDI | ≤ 0.2
127 | ENYW | ≤ 0.2
128 | AEQK | ≤ 0.2
129 | RYFN | 0.425
130 | RYAP | ≤ 0.2

Row | Variant | one-hybrid fitness for binding parS DNA
131 | RYAH | ≤ 0.2
132 | RYFS | 1.02
133 | RYAS | 0.917
134 | RYFP | ≤ 0.2
135 | PWFC | ≤ 0.2
136 | RMLH | 0.275
137 | RMNY | 0.529
138 | RMRS | 0.868
139 | RMDD | ≤ 0.2
140 | RMDS | 1.02
141 | RMLN | 0.439
142 | RMRP | ≤ 0.2
143 | RMDY | 0.405
144 | RMDP | ≤ 0.2
145 | RMRN | 0.418
146 | RMLS | 1.04
147 | FDLP | ≤ 0.2
148 | LARN | ≤ 0.2
149 | YKTN | ≤ 0.2
150 | PMMG | ≤ 0.2
151 | TDRN | ≤ 0.2
152 | IALI | ≤ 0.2
153 | HAQR | ≤ 0.2
